RGS7-Gao = regulators of human RGS7-Galphao interaction; P09471; Multiplexed bead flow cytometry, RGS7-Galphao binding; actives lie on both sides; binding response (% of control), % at 10 µM; 220,000 tested, 0.35% active; in the data active = binding response below about 49% or above about 150%; inconclusive = no clear call, values can overlap the other calls; inactive = in between;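 note: fluorescent Galphao held in activated GDP-AlF4 state binding bead-coupled RGS7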
Target sequence (P09471 whole entry, looked up): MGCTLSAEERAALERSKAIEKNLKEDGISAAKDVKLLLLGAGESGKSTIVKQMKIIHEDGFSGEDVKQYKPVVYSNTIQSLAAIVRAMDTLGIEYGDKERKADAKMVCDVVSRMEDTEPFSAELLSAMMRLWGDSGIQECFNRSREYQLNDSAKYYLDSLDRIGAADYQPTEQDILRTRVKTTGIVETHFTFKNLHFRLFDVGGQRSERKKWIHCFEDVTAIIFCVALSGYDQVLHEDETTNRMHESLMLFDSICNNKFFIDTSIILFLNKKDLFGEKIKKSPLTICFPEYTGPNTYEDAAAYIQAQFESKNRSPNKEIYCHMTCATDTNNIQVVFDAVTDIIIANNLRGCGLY
RGS4-Gao reg = modulates binding of RGS4 to human Galphao. P09471. Multiplexed bead flow cytometry; actives lie on both sides. binding response (% of control), % at 10 µM. 220,000 tested, 0.33% active; in the data active = binding response below about 49% or above about 150%; inactive = in between;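 note: fluorescent Galphao activated with aluminum fluoride binding bead-coupled RGS4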
RGS16-Gao = RGS16-Galphao interaction regulator (human); O15492+P09471; bead-based flow cytometry RGS16-Galphao binding, fluorescence; actives lie on both sides; binding response (% of control), % at 10 µM; 220,000 tested, 0.38% active; AID 1441; call rule not given here;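 note: Galphao activated by GDP with aluminum fluoride before binding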
GSH bead fluor = GSH bead compound fluorescence profile; 190,000 tested, 0.25% active; GSH beads flow cytometry, compound fluorescence 488/530 nm; stronger effect = higher value; fluorescence (KMESF) at 10 µM; in the data active = fluorescence above about 89;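 note: glutathione beads carrying GST-tagged Bcl family fusion proteins plus one bare bead set; values are compound well signal with DMSO vehicle wells as background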
RGS8-Gao reg = regulators of human RGS8-Galphao interaction | AID 1423 | multiplexed bead flow cytometry, RGS8-Galphao binding; actives lie on both sides | 220,000 tested, 0.34% active | response (percent of control binding), % at 10 µM; in the data active = response below about 60% or above about 140%; inactive = in between;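 note: Galphao activated as the GDP aluminium fluoride complex binding bead-coupled RGS8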
Avidin bead fluor = compound fluoresces at 488/530 nm on avidin beads; compound fluorescence 488/530 nm, flow cytometry; stronger effect = higher value; fluorescence (KMESF) at 10 µM; 220,000 tested, 0.38% active; AID 1775; in the data active = fluorescence above about 47
An asterisk follows results filed as active; u = inconclusive; x = no result shown. An excerpt weighted towards active compounds, which were near 1.2% of everything screened.

SMILES	RGS7-Gao	RGS4-Gao reg	RGS16-Gao	GSH bead fluor	RGS8-Gao reg	Avidin bead fluor
CCCc1nnc(NS(=O)(=O)c2ccc(OC)cc2)s1	103	101	81	28	95	8
Cc1noc(C)c1CSc1nc2ccccc2n1C	102	107	46	240*	94	5
Cc1cc(C(=O)NCC(=O)OC(C(=O)Nc2cc(C(F)(F)F)ccc2Cl)c2ccccc2)ccc1[N+](=O)[O-] (stereo not drawn)	102	101	104	257*	101	7
CCOC(=O)c1c(NC(=O)COC)sc(C)c1C	108	110	109	126*	109	6
COC(=O)CNC(c1ccccc1)c1cc(Cl)ccc1NC(=O)c1cccc(Cl)c1 (stereo not drawn)	105	102	108	19	102	3
Cc1ccsc1/C=N/n1c(-c2ccco2)n[nH]c1=S	100	95	101	19	103	6
Cc1noc(C)c1CSc1nnc2sc3ccccc3n12	104	105	107	4	104	7
O=C(c1ccc(CN2CCOCC2)cc1)N1CCC(Cc2ccccc2)CC1	135	114	107	23	102	91*
O=C1c2cc(S(=O)(=O)NCCCO)ccc2-c2ccc(S(=O)(=O)NCCCO)cc21	103	105	122	251*	107	6
Cc1ccc(C2NCCS2)cc1 (stereo not drawn)	105	104	98	9	74	4
CCNc1nc(NCC)n2c(SCC(=O)O)nnc2n1	102	101	99	29	101	8
CCCc1cc(=O)[nH]c(SCC(=O)Nc2ccc(OC(F)F)cc2)n1	103	103	103	260*	103	7
O=C(NCCN1CCOCC1)c1cc2sccc2n1Cc1ccc(Cl)cc1	109	104	102	15	102	52*
CCn1c(SCC(=O)C(C)(C)C)nnc1-c1cnccn1	86	92	74	95*	99	4
CCCn1c(SCC(=O)NCCc2ccc(OC)c(OC)c2)nc2c1c(=O)n(C)c(=O)n2C	101	99	102	37	100	7
CC12CCC(C(=Nc3ccc(N=C4C(=O)C5(C)CCC4C5(C)C)cc3)C1=O)C2(C)C	u	112	97	x	100	57*
O=C(NC(=S)N1CCCCCC1)C1CC1	101	99	102	4	101	1
CCC(CC)NC(=O)COC(=O)c1cccc(C)c1O	94	95	53	262*	84	4
N#CC1=C(N)Oc2c(ccc3cccnc23)C1c1ccccc1 (stereo not drawn)	u	103	104	x	106	6
COC(=O)c1sc2ccccc2c1C(=O)OC	118	103	106	17	99	61*
CCCCOc1ccc(S(=O)(=O)Nc2ccc(NC(C)=O)cc2)cc1	106	103	116	129*	108	5
CCOC(=O)c1cnn2c1[nH]c(=O)c1ccccc12	124	110	110	49	101	96*
CC(C)Cn1cnc2c(c(-c3ccccc3)c(-c3ccccc3)n2Cc2ccco2)c1=N	102	106	106	251*	102	8
Cc1ccc(OCCC(=O)OCC(=O)Nc2ccc(Cl)cn2)cc1	95	98	96	272*	98	7
CC(C)=CC(=O)OCC(=O)Nc1nc(C)c(Cl)cc1Cl	101	101	108	273*	102	8
SMILES	RGS7-Gao	RGS4-Gao reg	RGS16-Gao	GSH bead fluor	RGS8-Gao reg	Avidin bead fluor
CC(/C=N/NC(=O)C(O)c1ccccc1)=C\c1ccccc1 (stereo not drawn)	97	100	103	34	100	13
COc1cc(-c2c(C#N)c(=O)[nH]c3c2c(C)nn3-c2ccccc2)ccc1O	109	103	101	17	102	48*
O=C(CN(C(=O)CCC(=O)Nc1nccs1)c1cccc(F)c1)NCC1CCCO1 (stereo not drawn)	116	105	101	37	98	59*
COc1ccc(NS(=O)(=O)c2ccc3c(c2)CCO3)cc1	u	115	99	x	95	61*
NNc1nc2ccc(Cl)cc2s1	100	102	99	17	102	15
CCOC(=O)N1CCC(NC(=O)c2ccc(CNS(=O)(=O)c3ccc(F)cc3)cc2)CC1	117	102	105	21	99	61*
COc1ccc([N+](=O)[O-])cc1C1NN=C(c2ccccc2O)S1 (stereo not drawn)	99	94	93	25	98	11
CCOC(=O)c1ccccc1NC1c2ccccc2C(=O)N1C1CCN(C(=O)OCC)CC1 (stereo not drawn)	97	96	104	20	99	10
c1ccc2sc(Cc3nnc4n3CCCCC4)nc2c1	122	106	106	25	102	88*
Brc1cccc(OCCCCN2CCCCC2)c1	102	104	105	21	104	5
CCCSc1nc(C)c(CC(=O)OCC)c(=O)[nH]1	104	98	99	48	102	8
CCOc1ccccc1NC(=O)N1CCC(c2nc3ccccc3[nH]2)CC1	102	104	101	259*	102	7
Cc1sc(NC(=O)c2cccs2)c(C(=O)OC(C)C)c1C	105	110	108	102*	106	5
CCN(CC)CCCNC(=O)CSc1nc2c(c(C(F)(F)F)n1)CCc1ccccc1-2	u	109	101	28	98	64*
Cc1[nH]c2ccccc2c1/C=N/NC(=O)CNC(=O)c1cccs1	u	89	106	x	98	9
Nc1c(C(=O)NCc2ccco2)sc2nc(N3CCOCC3)c3c(c12)CCCC3	114	104	105	9	99	62*
CCN(CC)c1ccc(NC(=O)c2ccco2)c(C)c1	100	99	90	19	96	8
Oc1ccc(N=Cc2ccc(-c3cccs3)s2)cc1	106	105	102	10	99	47*
O=C(c1ccco1)N1CCCC(c2ccccc2)C1 (stereo not drawn)	100	100	102	34	100	14
COc1ccc(NC(=O)CCC(=O)N(Cc2ccc(OC)c(OC)c2)c2nccs2)cc1	105	108	112	13	102	7
CCOC(=O)c1sc(NC(=O)CSc2nc(C)cc(C)n2)c(C#N)c1C	108	106	105	13	102	49*
C=C(C)c1cccc(C(C)(C)NC(=O)NCCCN2CCCC2=O)c1	110	106	109	22	104	16
CC(C)(C)C(=O)Nc1nc2ccc(S(C)(=O)=O)cc2s1	100	101	101	8	99	25
O=C(OCn1nnc2ccccc2c1=O)c1ccc(Br)o1	104	101	97	15	104	6

Source: PubChem BioAssay (NMMLSC)
